An excerpt weighted towards active compounds, which were near 19% of everything screened.
HT1080-NT tox = kills 2HG-producing HT-1080-NT fibrosarcoma cells | HT-1080-NT fibrosarcoma viability, CellTiter-Glo ATP luminescence, 48 h | Potency, µM (series often up to 46.1 µM), for the others: top-dose activity, negative = less viability, usual class: cytotoxic | 360,000 tested, 1.6% active | AID 686970;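 note: NT is the 2HG producing partner of a matched IDH1 knockdown line; potency is the fitted concentration of half-maximal effect; 0% = DMSO-treated cells and -100% = media-only wells without cells; nearly all actives have a fitted effect of over 55% in size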
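A 48-hour cytotoxicity screen used HT-1080-NT cells plated 2 hours before compound delivery. ATP-based CellTiter-Glo luminescence measured viability, normalized to DMSO and no-cell controls.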
HT1080 IDH1KD tx = HT-1080 IDH1 knockdown cell toxicity (counter line); 360,000 tested, 2% active; AID 686971; HT-1080 IDH1 knockdown viability, ATP luminescence, 48 h; Potency, µM (doses to about 46.1 µM), without a hit: top-dose activity, negative = toxicity, most hits filed as cytotoxic;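 note: potency is the fitted concentration of half-maximal effect; 0% = DMSO wells and -100% = cell-free medium wells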
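After a 2 h attachment period, IDH1KD HT-1080 cells took pin-transferred compound for 48 h at 37 °C; ATP-based luminescence after 10 min room-temperature reagent incubation reported viability.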
DT40 TDP1 CPT = DT40-hTDP1 cell growth loss with CPT; AID 686979; 420,000 tested, 12% active; chicken DT40 Tdp1-/-;hTDP1 cells + 20 nM CPT, ATP luminescence, 48 h; Potency, µM (series often up to 46.2 µM), for inactives: top-dose activity change, negative = growth inhibition, hits mostly inhibitors; note: potency is the fitted concentration of half-maximal effect; nearly all actives have a fitted effect of over 55% in size
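Cell growth measured by CellTiter-Glo luminescence after a minimum 48 h, 37 C compound exposure with 20 nM CPT in Tdp1-knockout DT40 cells stably expressing hTDP1, seeded 400/well; qHTS titration format.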
TDP1 cell noCPT = qHTS for Inhibitors of human tyrosyl-DNA phosphodiesterase 1 (TDP1): qHTS in cells in absence of CPT; AID 686978, 2013; 420,000 tested, 15% active; Potency, µM (series often up to 46.2 µM), without a hit: top-dose activity change, negative = growth inhibition, most hits filed as inhibitors; DT40 Tdp1-/- hTDP1 cells, no CPT, ATP luminescence, 48 h; note: potency is the fitted concentration of half-maximal effect; nearly all actives have a fitted effect of over 55% in size
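Stably hTDP1-transfected Tdp1-null chicken DT40 cells were treated with library compounds minus camptothecin and grown for at least 48 hr at 37 °C, after which cellular ATP was quantified by luminescence.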
ELG1 DNA repair = inhibitors of ELG1-dependent DNA repair in HEK293T cells; Potency, µM (highest dose often 46.1 µM), for the others: top-dose activity change, negative = inhibition, most hits filed as inhibitors; HEK293T ELG1-luciferase reporter, luminescence, 16 h; DNA damage induced by 5-fluorouridine; 330,000 tested, 2.3% active; AID 504467; note: potency is the fitted concentration of half-maximal effect; nearly all actives have a fitted effect of over 55% in size
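Overnight (16 hr) co-exposure of 2,000 cells/well to 5-fluorouridine and compound at 37 °C preceded detection. Luciferase was quantified via ONE-Glo luminescence; loss of signal denotes inhibition.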
IL1B secr inh = inhibitors of inflammasome signaling (IL-1 beta secretion); AID 743279; THP-1 LPS/ATP IL-1B secretion, AlphaLISA, 16 h; hits give low values; 360,000 tested, 4.7% active; activity change, % at 57.5 µM; in the data active = activity change below about -50%; inconclusive = mostly about -30% to -49%
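THP-1 cells pretreated 1 hr with compounds (up to 57.5 uM final), then stimulated with LPS (250 ng/mL final) plus ATP (1.25 mM final); secreted IL-1B measured by AlphaLISA after 16 hr, decreased signal indicating inhibition.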
* marks the source's active call; other numbers are inactive results; [ ] = remark or other dose. Unless noted, calls come from the whole dose curve; as a rule, active = well fitted curve in the direction sought with a large enough effect; inconclusive = small, poorly fitted or top-dose-only effect, or another doubt; inactive = no such curve, though single readings can be large; an effect the other way counts as inactive or inconclusive. Unless noted, % is set by controls: 0 for no effect and ±100 for the full control effect.

Cc1sc2ncnc(NCC(C)(C)N3CCOCC3)c2c1C was read as HT1080-NT tox -28%, HT1080 IDH1KD tx -21%[9.24 µM], DT40 TDP1 CPT 2.1µM*, TDP1 cell noCPT 1.5µM*, ELG1 DNA repair inconclusive and IL1B secr inh inconclusive.
CCOC(=O)[C@]12CCCC=C1N(Cc1ccc(Cl)cc1Cl)C(=O)[C@H](CC(=O)N1CCSCC1)C2 was read as HT1080-NT tox 19%, HT1080 IDH1KD tx 5%, DT40 TDP1 CPT -3%, TDP1 cell noCPT -25% and IL1B secr inh 3.
`NC(=O)NS(=O)(=O)c1ccc(N)cc1` gave DT40 TDP1 CPT -4% and TDP1 cell noCPT 2%.
Screening Cc1ccc(CN2CCSc3ccc(C(=O)NC4CCCC4)cc32)cc1 returned HT1080-NT tox -1%, HT1080 IDH1KD tx -1%, DT40 TDP1 CPT 16µM*, TDP1 cell noCPT inconclusive, ELG1 DNA repair inconclusive and IL1B secr inh -10.
Screening CC(=O)c1cccc(NC(=O)C2CCCN(S(=O)(=O)c3cccc4cccnc34)C2)c1 (stereo unspecified) returned HT1080-NT tox -12%, HT1080 IDH1KD tx -6%, DT40 TDP1 CPT 21µM*, TDP1 cell noCPT inconclusive, ELG1 DNA repair 16µM* and IL1B secr inh 0.
`O=C(CSc1n[nH]c(-c2ccccc2O)n1)N1CCCc2ccccc21` gave HT1080-NT tox inconclusive, HT1080 IDH1KD tx 16µM*, DT40 TDP1 CPT inconclusive, TDP1 cell noCPT 21µM*, ELG1 DNA repair -24% and IL1B secr inh 36.
Cc1cccc(N2CCN(C(=O)CCCn3c(=O)[nH]c4ccsc4c3=O)CC2)c1C was read as DT40 TDP1 CPT 21µM* and TDP1 cell noCPT inconclusive.
`CCc1nc(N)nc(N)c1-c1ccc(N(C)Cc2ccccc2)c([N+](=O)[O-])c1` gave HT1080-NT tox inconclusive, HT1080 IDH1KD tx 0.65µM*, DT40 TDP1 CPT 4.6µM*, TDP1 cell noCPT 0.65µM* and IL1B secr inh -98*.
Screening S=C(Cc1ccccc1)Nc1ccccc1 returned HT1080-NT tox -1%, HT1080 IDH1KD tx -9%, DT40 TDP1 CPT -27%, TDP1 cell noCPT -7% and IL1B secr inh 8.
CCCNC(=O)Cn1nc(-c2ccc(C)c(C)c2)c2cnc3ccc(OC)cc3c21 was read as DT40 TDP1 CPT 10µM* and TDP1 cell noCPT 8.2µM*.
Screening COC(=O)c1ccc(NC(=O)CSc2cn(CC(=O)N3CCCCC3)c3ccccc23)cc1 returned DT40 TDP1 CPT 21µM* and TDP1 cell noCPT inconclusive.
COc1ccc(C(=O)NCC(=O)N=Nc2c(O)n(C)c3ccccc23)cc1OC was read as HT1080-NT tox 2%, HT1080 IDH1KD tx 1%, DT40 TDP1 CPT -9%, TDP1 cell noCPT -2%, ELG1 DNA repair inconclusive and IL1B secr inh inconclusive.
Cn1nnnc1SC1CC(=O)N(c2ccccc2)C1=O (stereo unspecified) was read as HT1080-NT tox 2%, HT1080 IDH1KD tx -11%, DT40 TDP1 CPT 2.6µM*, TDP1 cell noCPT 3.3µM*, ELG1 DNA repair 6% and IL1B secr inh 0.
CN(C)c1ccc(C(c2nnnn2C(C)(C)C)N2CCN(C(=O)c3ccco3)CC2)cc1 (stereo unspecified) was read as HT1080-NT tox 17%, HT1080 IDH1KD tx 23%, DT40 TDP1 CPT 13%, TDP1 cell noCPT 1%, ELG1 DNA repair -1% and IL1B secr inh -4.
Screening C/C(=N\NC(=O)c1ccc(Cl)c(Cl)c1)c1ccccn1 returned HT1080-NT tox inconclusive, HT1080 IDH1KD tx 1.8µM*, DT40 TDP1 CPT 0.41µM*, TDP1 cell noCPT 0.52µM*, ELG1 DNA repair inconclusive and IL1B secr inh -103*.
For COc1cccc(CNC(=O)c2cc3c(c(-c4cccc(-c5cccc(C#N)c5)c4)n2)[C@H](CCO)N(S(=O)C(C)(C)C)C3)c1 (stereo partly specified) the results were HT1080-NT tox 7%, HT1080 IDH1KD tx 8%, DT40 TDP1 CPT inconclusive, TDP1 cell noCPT 15µM* and IL1B secr inh -17.
For O=c1cc(-c2ccccc2)n2c(SCc3ccc(F)cc3)nnc2[nH]1 the results were DT40 TDP1 CPT 15% and TDP1 cell noCPT 9%.
Screening Cc1ccc(C(O)c2ncc(-c3cccc(C(F)(F)F)c3)[nH]2)c(C)c1 (stereo unspecified) returned HT1080-NT tox inconclusive, HT1080 IDH1KD tx -27%, DT40 TDP1 CPT inconclusive, TDP1 cell noCPT inconclusive and IL1B secr inh -23.
`COc1ccc(Br)cc1CN(C)CC(O)COc1ccc(Br)cc1` (stereo unspecified) gave HT1080-NT tox 21µM*, HT1080 IDH1KD tx inconclusive, DT40 TDP1 CPT inconclusive, TDP1 cell noCPT inconclusive, ELG1 DNA repair -14% and IL1B secr inh -85*.
Cc1ccc(C)c(NS(=O)(=O)c2cc(C(=O)Nc3cccc(N(C)S(C)(=O)=O)c3)ccc2C)c1 was read as HT1080-NT tox inconclusive, HT1080 IDH1KD tx inconclusive, DT40 TDP1 CPT inconclusive, TDP1 cell noCPT inconclusive, ELG1 DNA repair inconclusive and IL1B secr inh 0.
`COc1ccc(C2=NN(C(=O)CSc3nnc(-c4ccccc4F)o3)C(c3ccco3)C2)cc1` (stereo unspecified) gave HT1080-NT tox -5%, HT1080 IDH1KD tx -6%, DT40 TDP1 CPT inconclusive, TDP1 cell noCPT 21µM*, ELG1 DNA repair inconclusive and IL1B secr inh 9.
For Cc1ccccc1OCCn1c(-c2ccc(Cl)cc2)nc2ccccc2c1=O the results were DT40 TDP1 CPT -12% and TDP1 cell noCPT -3%.
For Cc1ccc(Cl)cc1N1CCN(C(=O)COCc2cc(-c3ccc4c(c3)OCO4)on2)CC1 the results were DT40 TDP1 CPT -1% and TDP1 cell noCPT -25%.
Screening CC(C)CC(=O)C1CCCN(C(=O)c2ccc3oc(Cc4ccccc4)nc3c2)C1 (stereo unspecified) returned HT1080-NT tox -3%, HT1080 IDH1KD tx -22%, DT40 TDP1 CPT 23µM*, TDP1 cell noCPT 23µM*, ELG1 DNA repair -8% and IL1B secr inh -52*.
Screening Cc1ccc(Cl)cc1NC(=O)c1cnn2c(C(F)F)cc(-c3ccccc3)nc12 returned DT40 TDP1 CPT -13% and TDP1 cell noCPT -17%.
`COc1cc(CNCCO)cc(Cl)c1OCc1ccccc1Cl` gave HT1080-NT tox inconclusive, HT1080 IDH1KD tx inconclusive, DT40 TDP1 CPT inconclusive, TDP1 cell noCPT inconclusive, ELG1 DNA repair inconclusive and IL1B secr inh -91*.
Screening CCOC(=O)c1c(NC(=O)c2ccc(-n3cnnn3)cc2)sc2c1CCCC2 returned HT1080-NT tox 9%, HT1080 IDH1KD tx 14%, DT40 TDP1 CPT 12µM*, TDP1 cell noCPT 16µM*, ELG1 DNA repair -16% and IL1B secr inh 0.
For CN(C)c1ccc(C=O)c(Oc2ccccc2)c1 the results were HT1080-NT tox -18%, HT1080 IDH1KD tx 0%, DT40 TDP1 CPT -5%, TDP1 cell noCPT inconclusive and IL1B secr inh -11.
